# Laboratory results as given in PubChem BioAssay (NCATS).
# Records with an inconclusive call do not appear. A number with no mark means an inactive call. Activity calls are given as the source filed them. The call rests on the fitted dose curve; in most records, active means well fitted cell-killing curve with a large enough effect; inconclusive means small, poorly fitted or top-dose-only effect; inactive means flat fitted curve, though single readings scatter.
# Test: Quantitative highthroughput screen to assess conditional lethalithy of P12 Ichikawa cells grown in Human Plasma-Like Medium with dialyzed fetal bovine serum (HPLM+ds) (AID 1963879); further: nearly all actives have a fitted effect of over 35% in size
# Details: ATP luminescence, 48 h; Potency: viability; series mostly up to 45.8 µM; viability: at the top concentration
# Excerpt: Assay Provider: Jason Cantor Ph.D.
# Department of Biochemistry
# University of Wisconsin-Madison, Madison, WI, USA
# Chemical screening studies have identified drug sensitivities across hundreds of cancer cell lines but most putative therapeutics fail to translate. Discovery and development of drug candidates in models that more accurately reflect nutrient levels in human blood is a major challenge. Here we performed high-throughput screens in conventional versus Human Plasma-Like Medium (HPLM) to identify compounds that were "missed" when screening using the artificial culture condition. Sets of conditional anticancer compounds spanned phases of clinical development and included non-oncology drugs were assessed. […] We also traced conditional phenotypes for several chemotherapeutics to availability of HPLM-specific metabolites and confirmed others for compounds whose reported targets are encoded by nonessential genes. Our findings establish generalizable strategies for exploiting conditional lethality in HPLM to reveal therapeutic candidates and mechanisms of action in cancer cells.
# Described herein are the results of each viability screens against three cell lines: NOMO1 (an acute myeloid leukemia cell line); P12-Ichikawa (a T-cell acute lymphoblastic leukemia); and SEM (a B-cell ALL). Each assay was screened using 3 different cell culture media: homemade human plasma-Like medium with 10% dialyzed fetal bovine serum (HPLM+ds); RPMI1640 with 10% untreated FBS and 5mM glucose (RPMI+s); and RPMI1640 with 10% dialyzed fetal bovine serum and 5 mM glucose (RPMI+ds).
# PROTOCOL TABLE (as described by Inglese J, Shamu CE and Guy RK. 2007)
# SEQUENCE No. (e.g., 1, 2, 3, etc.); […] (e.g., Cells, Incubation, Reagent, etc.); VALUE and DESCRIPTION.
# 1; Cells; 5 uL; white, solid bottom 1536-well Greiner assay plate.
# 2; Compounds; 23 nL; Kalypsis pin tool (Wako USA) equipped with a 1536-well pin head to transfer to the assay plates.
# 3; Incubation; 48 hours; 37C incubation.
# 4; Reagent; 3 uL; CellTiter Glo (Promega).
# 5; Incubation; 5 min, room temperature
# 6; Detection; Luminescence, Viewlux PerkinElmer.
# NOTES (numbers refer to Sequence numbers above)
# 1. Briefly, 5 ul of cell reagent was dispensed using a Multidrop Combi Dispenser. The NOMO1 and SEM cells were plated at 500 cells/well and the P12-Ichikawa line at 1000 cells/well.
# 2. After seeding the cells, 23 nL of MIPE 4.1 library compounds (in DMSO) were added to each plate using a Kalypsys 1536 Pintool dispenser. Bortezomib at final concentration of […] and DMSO were added to each plate as positive and negative controls respectively. For each screen, MIPE 4.1 compounds were added over an eleven-point concentration range […] in 3-fold dilutions.
# 3. Each plate was covered with a stainless steel gasketed lid to prevent evaporation and incubated for 48 hour at 37C, 95% relative humidity, and 5% CO2.
# 4-5. Three microliter CellTilter-GloTM luminescent substrate mix (Promega) reagent was added to the assay plate and incubated at room temperature for 5 min.
# 6. The luminescence signal was measured using a ViewLux (PerkinElmer) multiplate reader with a 2 second exposure time per plate. Data for each compound were normalized as percent viability such that measurements for DMSO and the empty well controls in each plate were defined as 100% and 0%, respectively.
# Potency means the concentration at half of the fitted maximal effect.
Compound,viability [%],Potency
CCOC(=O)C1=C(O)C(=O)N(Cc2ccccc2)C1,101,–
CCS(=O)(=O)N1CC(CC#N)(n2cc(-c3ncnc4[nH]ccc34)cn2)C1,92.8,–
COc1cccc(OC)c1-c1cc(C(=O)NC2(C(=O)O)C3CC4CC(C3)CC2C4)nn1-c1ccnc2cc(Cl)ccc12 (stereo not given),89.1,–
CC(C)(Sc1ccc(CCN(CCCCC2CCCCC2)C(=O)NC2CCCCC2)cc1)C(=O)O,86.4,–
OCc1ccc(-c2ccc(-c3ccc(CO)s3)o2)s1,88.6,–
CC1=CC(=O)c2ccccc2C1=O,108,–
Nc1ncnc2c1ncn2[C@@H]1O[C@H](CO)[C@@H](O)[C@@H]1O,–,7.43 µM (active)
Cc1ccc(C(C)(O)c2nc3ccccc3s2)c(C)c1 (stereo not given),–,10.5 µM (active)
COc1ccccc1N1CCN(CCN(C(=O)C2CCCCC2)c2ccccn2)CC1,95.3,–
O=C(Nc1cc(Cl)cc2c1[nH]c1cnccc12)c1cccnc1,102,–
CC[C@H]1OC(=O)[C@H](C)[C@@H](O[C@H]2C[C@@](C)(OC)[C@@H](O)[C@H](C)O2)[C@H](C)[C@@H](O[C@@H]2O[C@@H](C)C[C@H](N(C)C)[C@@H]2O)[C@](C)(O)C[C@@H](C)C(=O)[C@H](C)[C@@H](O)[C@]1(C)O,–,16.6 µM (active)
COc1cc2c(cc1O)CCC1C2CC[C@@]2(C)C1CC[C@@H]2O (stereo not given in full),–,1.87 µM (active)
CCC(C=C[C@@H]1OC(=O)C=C[C@H]1C)=C[C@H](C)CC=CC(C)=C[C@@H](C)C(=O)[C@@H](C)[C@H](O)[C@@H](C)CC(C)=CC(=O)O,–,0.11 µM (active)
Cc1nnc(C(=O)NC(C)(C)c2nc(C(=O)NCc3ccc(F)cc3)c(O)c(=O)n2C)o1,111,–
CN(C)[C@@H](CCOc1cccc2ccccc12)c1ccccc1,90.1,–
Cc1cc(SCc2sc(-c3ccc(C(F)(F)F)cc3)nc2C)ccc1OCC(=O)O,95.3,–
OC(CN1CCC(Cc2ccc(F)cc2)CC1)c1ccc(Cl)cc1 (stereo not given),101,–
C[C@H](NCc1ccc(OCc2cccc(F)c2)cc1)C(N)=O,–,23.5 µM (active)
COc1ccc(C=CC(=O)Nc2ccccc2C(=O)O)cc1OC,103,–
Cc1cnn(C)c1C(=O)Nc1cc(Nc2ccc3c(C=Cc4ccccn4)n[nH]c3c2)ccc1F,–,20.9 µM (active)

Compound,viability [%],Potency
COc1ccc2c(Oc3ccc(NC(=O)c4c(C)n(CC(C)(C)O)n(-c5ccccc5)c4=O)nc3)ccnc2c1,83.1,–
COC1CCC(C(=O)c2ccc3nc4c(cc3c2)CCCO4)CC1 (stereo not given),88.6,–
Cc1ncc(-c2ccnc(Nc3ccc(S(C)(=O)=O)cc3)n2)n1C(C)C,–,20.9 µM (active)
COc1ccccc1[C@H](c1cccc2ccccc12)[C@@](C)(C#N)C(=O)N1CCC(c2cccc(C(F)(F)F)c2)CC1,–,16.6 µM (active)
Cn1cc(-c2ccc3nnc(Sc4ccc5ncccc5c4)n3n2)cn1,108,–
c1cnc2cc3c(cc2n1)C1CNCC3C1,88.6,–
CCc1ccc(C(=O)Nc2cc(CN3CCN(C)CC3)cc(C(F)(F)F)c2)cc1C#Cc1cnc2ccnn2c1,90.3,–
CN1C(=O)C(Cc2c[nH]c3ccccc23)NC1=S (stereo not given),92.5,–
CCN(c1ccccc1)c1cc(NC)[n+](C)c(C)n1,101,–
Oc1ccc(OCc2ccccc2)cc1,–,7.43 µM (active)
CN(C)CCCN=c1c2ccccc2n(C)c2[nH]c(=O)n(C)c(=O)c12,–,26.4 µM (active)
Cn1cc(-c2ccncc2)c(-c2ccc(OCc3ccc4ccccc4n3)cc2)n1,–,14.8 µM (active)
CN[C@@H](C)C(=O)N[C@H]1CCCC[C@H]2CC[C@@H](C(=O)N[C@@H](c3ccccc3)c3cn(CCCCc4ccc(CCCCn5cc([C@@H](NC(=O)[C@@H]6CC[C@@H]7CCCC[C@H](NC(=O)[C@H](C)NC)C(=O)N76)c6ccccc6)nn5)cc4)nn3)N2C1=O,92.2,–
O=C(CCCCCCC(=O)Nc1cccnc1)NO,–,7.43 µM (active)
CC1=NN(c2ccccc2)C(=O)C1,96.9,–
O=C1NCCc2[nH]c(-c3ccncc3)cc21,–,16.6 µM (active)
CC(C(=O)O)c1cccc(C(=O)c2ccccc2)c1 (stereo not given),101,–
CNC(=O)c1ccccc1Nc1nc(Nc2ccc(N3CCOCC3)cc2OC)ncc1Cl,–,8.33 µM (active)
CCn1c(-c2nonc2N)nc2cnc(Oc3cccc(NC(=O)c4ccc(OCCN5CCOCC5)cc4)c3)cc21,–,9.35 µM (active)
CCOC(=O)N1c2ccc(C(F)(F)F)cc2[C@@H](N(Cc2cc(C(F)(F)F)cc(C(F)(F)F)c2)C(=O)OC)C[C@H]1CC,97.2,–
